# Screening results (PubChem)
# Rows were chosen to be rich in hits. Some 1.8% of all compounds tested hit in one or more screens of this group.
# BRCA1 expr up = qHTS Assay to Identify Small Molecule Activators of BRCA1 Expression; Potency, µM (highest dose often 46.1 µM), for inactives: at the highest dose activation, actives largely listed as activators; AID 624202, 2012; 1.1% of 380,000 active; MCF7-BRCA1-FFLuc reporter, luminescence, 48 h; response scale: scaled: vehicle 0%, 10 µM genistein 100%; also: potency is read from the fitted curve at half-maximal effect; nearly all actives have a fitted effect of over 80% in size
#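 Cells: MCF7-BRCA1-FFLuc, 2000/well. Exposure: 48 h, 37 °C, 5% CO2. Read: luminescence, 15 min post-substrate. Controls: genistein 10 microM (maximal activation), DMSO (neutral).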
# A-T KAP1 phos = qHTS Assay for Identifying a Potential Treatment of Ataxia-Telangiectasia; F2112 A-T fibroblasts, KAP-1 phosphorylation AlphaLISA; neocarzinostatin DNA damage 30 min before lysis; Potency, µM (series often up to 57.5 µM), for inactives: at the highest dose activation, usual class: activators; 0.19% of 320,000 active; also: potency is read from the fitted curve at half-maximal effect; % of control where 0% means no effect; nearly all actives have a fitted effect of over 45% in size
#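 ATM-like activity read as KAP-1 phosphorylation via AlphaLISA donor/acceptor antibody pairs after lysis and 6 hr at 25C. Cells were ATM-null patient fibroblasts (F2112, hTERT), dosed 60 min, then exposed to the DSB inducer NCS for 30 min.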
# Akt phos inh = HTS Assay for Inhibitors of Akt Phophorylation: Primary Screen | Neuro2A IGF-stimulated pAkt S473 HTRF, 20 min; active compounds read low | activity change, % for hits at 50 µM | 0.32% of 360,000 active | AID 651550, 2012; in the data active = activity change below about -80%; inconclusive = mostly about -51% to -80%; also: % is scaled to controls: 0 for no effect and ±100 for the full control effect
#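 Neuro2A cells (4,500/well, DMEM with 0.5% FBS) were treated with compound at a single 50 µM final concentration, stimulated with 6 nM IGF for 20 min at 37 °C, and lysed. Phospho-Akt Ser473 was read by HTRF as 665/615 ratio ×10^4.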
# CCT chaperon mod = High-Throughput Screening for Modulators of Cytosolic Chaperonin Activity. purified chaperonin ATPase assay, HTRF ADP detection, 30 min. AID 651819, 2012. activity change, % (no concentration beside the values), hits read low. 0.3% of 360,000 active; in the data active = activity change below about -30%; also: % is scaled to controls: 0 for no effect and ±100 for the full control effect
#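 First, chaperonin was dispensed at 40 nM or 20 nM final depending on batch activity. Next, compounds were pinned at 76 uM and ATP added at 10 uM. After 30 min at 37 °C, ADP detection reagents ran 30 min at ambient temperature.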
# Mm-Cpn inhibitor = Inhibitors of TCP-1 ring complex (TRiC) of Methanococcus maripaludis (MmCpn): qHTS; Chaperonin Mm-Cpn (Methanococcus maripaludis); purified Mm-Cpn ATPase, ADP Transcreener TR-FRET; Potency, µM (top dose mostly 76.9 µM), for inactives: at the highest dose activity, negative = inhibition, most hits filed as inhibitors; 0.031% of 330,000 active; AID 504842, 2011; also: potency is read from the fitted curve at half-maximal effect; % is scaled to controls: 0 for no effect and ±100 for the full control effect; nearly all actives have a fitted effect of over 80% in size
#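 Measured: ADP formation by purified Mm-CPN. Conditions: 25 nM protein, 10 uM ATP, Tris pH 7.4 with Mg2+, K+ and DTT, 37°C for 30 min. Detection: Transcreener HTRF after 30 min at room temperature.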
# Numbers without * were called inactive; i = inactive; ? = inconclusive; . = not tested or not shown. Unless noted, calls follow the shape of the dose curve; as a rule, active = well fitted curve in the direction sought with a large enough effect; inconclusive = small, poorly fitted or top-dose-only effect, or another doubt; inactive = no such curve, though single readings can be large; an effect the other way counts as inactive or inconclusive.
SMILES,BRCA1 expr up,A-T KAP1 phos,Akt phos inh,CCT chaperon mod,Mm-Cpn inhibitor
CCC1CCCCN1S(=O)(=O)c1ccc(C(=O)Nc2sc3c(c2C(=O)NC)CCC3)cc1 (stereo not given),-1%,.,.,.,.
COc1ccc(C(CNC(=O)Cc2ccc(-c3ccccc3)cc2)N(C)C)cc1 (stereo not given),-51%,1%,i,0,-4%
COc1ccc(-c2nnc3n2N=C(C)CS3)cc1,-1%,-10%,-84%*,2,0%
CCCn1nc(NC(C)=O)c2cc3cccc(C)c3nc21,-39%,14µM*,i,0,-2%
S=C(N/N=C/c1ccc(Br)cc1)N1CCCCC1,8.9µM*,3%,i,0,-3%
O=C(CCSc1ccccc1)NC1CCCCCC1,7.1µM*,6%,i,-2,2%
C/C(=N\NC(=O)c1sccc1C)c1cccnc1,2.8µM*,-1%,i,0,0%
Cc1cccc(NS(=O)(=O)c2ccc(C)c(C(=O)N(C)C3CCN(C)CC3)c2)c1,19%,7%,i,-2,1%
CC(C)n1cc(CN2CCC(Oc3ccc(C(=O)N4CCCC4)cc3)CC2)cn1,-3%,1%,i,-1,0%
COc1ccc(N2C(=O)c3ccccc3NC2(C)C)cc1,10µM*,1%,i,-5,-3%
Cc1cc(C)c2c(c1)C1C=CCC1C(C(=O)O)N2 (stereo not given),10%,.,.,.,.
O=C(NCc1ccccn1)c1ccc([N+](=O)[O-])cc1,-2%,3%,i,-1,0%
CN(C)/[N+]([O-])=N/Oc1cc(F)c([N+](=O)[O-])cc1[N+](=O)[O-],-4%,.,.,.,.
c1ccc(SCc2nc3ccccc3s2)nc1,3.2µM*,30%,i,-1,1%
Cc1ccc(-n2c(SCC(=O)Nc3cc(C)on3)nc3ccccc3c2=O)cc1,-2%,-1%,-85%*,-1,1%
COc1ccc2sc(-c3ccc(N(C)C)cc3)c(C#CC(C)(C)O)c2c1,-17%,32µM*,i,-5,-8%
CCC(=O)N1CCC1(C)C(=O)Nc1cc(OC)ccc1OC (stereo not given),12%,.,i,0,.
COc1ccc(-c2noc(Cc3ccccc3OC)n2)cc1,93%,15%,i,4,0%
Cc1ccc(NC(=O)c2nnn(-c3ccc4c(c3)OCCO4)c2N)cc1,5.6µM*,-4%,i,1,0%
Cc1nn(-c2ccccc2)c(/N=C/c2ccc(O)cc2)c1-c1ccccc1,5.6µM*,-4%,i,-4,-1%
COC(=O)c1cc(S(=O)(=O)N2CCOCC2)ccc1Sc1ccccc1N,4%,.,-99%*,0,-23%
CC(=O)Nc1ccc2nc(SCC(=O)Nc3ccc(N4CCOCC4)c(Cl)c3)sc2c1,13µM*,5%,i,2,0%
O=C(NCCSCc1ccco1)Nc1ccc(Cl)cc1,8.9µM*,.,i,4,.
Cc1ccc(NC(=O)c2cccc(Cl)c2)nc1,?,-3%,i,-3,-2%
c1coc(-c2nn3c(-c4ccco4)nnc3s2)c1,21%,6%,i,-2,-8%
O=C(c1ccccc1)C(CCC(CN1CCOCC1)C(=O)c1ccccc1)CN1CCOCC1 (stereo not given),-86%,35µM*,i,-3,0%
O=C(CC(c1ccccc1)C1CCCCC1=O)c1ccco1 (stereo not given),-15%,2%,i,0,-1%
COc1ccc(NC(=O)CN(c2ccccc2F)S(=O)(=O)c2ccc(C)cc2)c(OC)c1,-32%,-8%,i,1,0%
CCOc1ccc(C(=O)Nc2ccc3c(c2)OCCO3)cc1OC,10µM*,0%,i,1,0%
